Bioassay records: PubChem BioAssay, National Center for Advancing Translational Sciences (NCATS)
Only some compounds are listed: those with a hit (about 7.4% of all), similar ones and a draw of the others.
SMN2 splice enh: qHTS Assay for Enhancers of SMN2 Splice Variant Expression; HEK293 SMN2-luciferase splicing reporter, luminescence, 30-36 h; Potency, µM (series often up to 46.1 µM), inactives show top-dose activity change, positive = activation, hits mostly activators; actives 2.8% (n = 210,000); AID 1458, 2008; further: % of control where 0% means no effect; nearly all actives have a fitted effect of over 55% in size
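HEK293 cells carry an SMN2 minigene-luciferase reporter in which exon 7 inclusion puts luciferase in frame. Cells were seeded at 2000 cells/well, attached for 10-12 hours, then exposed to compounds for 30-36 hours at 37C before ONE-Glo luminescence.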
ELG1 genotox: qHTS screen for small molecules that induce genotoxicity in human embryonic kidney (HEK293T) cells expressing luciferase-tagged ELG1 | HEK293T ELG1-luciferase reporter, luminescence, 16 h | Potency, µM (titrated, usually from 46 µM), for inactives: top-dose activity change, positive = activation, usual class: activators | actives 1.3% (n = 330,000); further: % of control where 0% means no effect; nearly all actives have a fitted effect of over 60% in size
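Genotoxicity was scored as increased ELG1-luciferase reporter signal, measured by ONE-Glo luminescence (30 min, room temperature). Compound or vehicle exposure of the HEK293T reporter cells lasted 16 hr at 37°C.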
Rab9 promoter act: qHTS Assay for Rab9 Promoter Activators | Huh7 Rab9 promoter-luciferase reporter, luminescence, 24 h | Potency, µM (series often up to 9.22 µM), inactives show top-dose activation, negative = inhibition, hits mostly activators | actives 2.8% (n = 320,000); further: % of control where 0% means no effect; nearly all actives have a fitted effect of over 60% in size
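Cells were plated at 1500 per well in reduced-serum medium with 10% FBS and left 2 h. Compound in DMSO was then added for 24 h at 37 °C. Reporter signal was read by luminescence after 10 min with luciferase detection reagent.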
NPC1 prom act: qHTS Assay for NPC1 Promoter Activators. actives 2.4% (n = 320,000). Huh7 NPC1 promoter luciferase reporter, 24 h. AID 485313, 2010. Potency, µM (highest dose often 9.22 µM), without a hit: at the highest dose activation, hits mostly activators; further: % of control where 0% means no effect; nearly all actives have a fitted effect of over 60% in size
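Readout is luciferase luminescence, reflecting NPC1 promoter activation in stably transfected Huh7 cells after 24 h compound exposure at 37 °C in reduced-serum medium with 10% FBS.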
FLuc modulator: qHTS profiling assay for firefly luciferase inhibitor/activator using purifed enzyme and Km concentrations of substrates (counterscreen for miR-21 project). Luciferin 4-monooxygenase (Photinus pyralis), P08659. purified FLuc, Km substrates, luminescence inhibition. Potency, µM (top dose mostly 57.5 µM), for inactives: at the highest dose activity change, negative = inhibition, hits mostly inhibitors. actives 6.9% (n = 360,000). AID 588342, 2011;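 further: plate controls were vehicle for no effect and reference inhibitor for full effect; nearly all actives have a fitted effect of over 55% in size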
Target sequence (P08659 whole entry, looked up): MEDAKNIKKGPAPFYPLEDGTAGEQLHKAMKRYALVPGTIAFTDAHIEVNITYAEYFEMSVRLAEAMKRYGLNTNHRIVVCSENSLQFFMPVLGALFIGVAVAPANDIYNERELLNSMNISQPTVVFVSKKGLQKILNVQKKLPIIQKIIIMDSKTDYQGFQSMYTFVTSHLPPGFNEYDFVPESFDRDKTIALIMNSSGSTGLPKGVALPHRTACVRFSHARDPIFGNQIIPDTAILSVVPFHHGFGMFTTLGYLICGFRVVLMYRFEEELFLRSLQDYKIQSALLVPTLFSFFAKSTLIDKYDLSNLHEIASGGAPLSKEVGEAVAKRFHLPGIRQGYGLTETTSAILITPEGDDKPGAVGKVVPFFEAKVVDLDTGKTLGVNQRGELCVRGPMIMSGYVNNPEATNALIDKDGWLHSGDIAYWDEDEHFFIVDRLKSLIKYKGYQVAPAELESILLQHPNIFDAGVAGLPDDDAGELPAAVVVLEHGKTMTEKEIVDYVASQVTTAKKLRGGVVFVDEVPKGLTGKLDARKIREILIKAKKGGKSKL
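Purified P. pyralis luciferase (10nM final) with 10uM D-luciferin and 10uM ATP (Km levels) in 50mM Tris acetate pH 7.5, 10mM Mg acetate, 0.01% Tween-20, 0.05% BSA; qHTS 6-point titration, ~60 µM downward; luminescence read.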
Active calls of the source: *; u = inconclusive; x = no result given; [ ] = dose if it differs, or a comment. The call rests on the fitted dose curve; in most records, active means well fitted curve in the direction sought with a large enough effect; inconclusive means small, poorly fitted or top-dose-only effect, or another doubt; inactive means no such curve, though single readings can be large; an effect the other way counts as inactive or inconclusive. Potency means the concentration at half of the fitted maximal effect.

SMILES	SMN2 splice enh	ELG1 genotox	Rab9 promoter act	NPC1 prom act	FLuc modulator
O=C(Nc1cccc(C(=O)OCc2cc(=O)n3nc(C4CC4)sc3n2)c1)c1cccc(F)c1	x	x	x	x	-1%
C/C(=N\NC(=O)c1ccc(CSc2nncn2C)cc1)c1cccs1	13µM*	u	3.5µM*	u	24µM*
CCOC(=O)N1CCN(c2ccc(C(=O)CC)cc2F)CC1	-11%	7%	-4%	0%	-1%
Fc1cc(F)c2nc(Nc3nc4cc5c(cc4s3)OCO5)sc2c1	18µM*	u	u	u	u
CCOc1ccc2nc(NC(=O)CSc3nc(-c4ccccc4)c(C#N)c(=O)[nH]3)sc2c1	x	11%	2%	0%	17µM*
Cc1nc2c3ccccc3nc(NNC(=O)CCC(=O)O)n2n1	-5%	x	x	x	2%
CCC(=O)Nc1ccc(C(=O)NNC(=O)c2cccs2)cc1	2%	6%	2%	1%	4%
Cc1ccc(Nc2nnc(SCC(=O)c3ccc(O)cc3O)s2)cc1	x	2%	-1%	-2%	11µM*
COCCn1c(C)cc(C(=O)COC(=O)Cc2n[nH]c(=O)c3ccccc23)c1C	x	9%	u	26%	24µM*
CC(=O)Nc1ccc2c(c1)nc(CCNC(=O)c1ccccc1)n2C	-17%	1%	0%	5%	-5%
CN=c1scc(C)n1/N=C/c1ccc2c(c1)OCO2	4.5µM*	0.65µM*	0.35µM*	0.71µM*	1.3µM*
CC(C)N=c1scc(-c2cccs2)n1/N=C/c1ccc(O)c(O)c1O	3%[1.84 µM]	u	5%	2%	24µM*
COCC(C)Nc1ncnc2c1cnn2-c1ccc(C)c(C)c1 (stereo not given)	x	x	x	x	6.7µM*
CC1CCCCN1c1nc(-c2ccncc2)nc2ccccc12 (stereo not given)	15%	-7%	-5%	-4%	0%
O=C1CCCC(O)=C1C=Nc1ccc2c(c1)oc1ccccc12	u	0%	u	25%	2.1µM*
Cc1nc(Cl)sc1C(=O)Nc1ccccc1Cl	x	3%	-1%	0%	-16%
CCOC(=O)c1[nH]c2ccc(OC)cc2c1NC(C)=O	-3%	-1%	-11%	6%	-7%
COc1ccc(-c2csc(/C(C#N)=C\c3ccc(OC)c([N+](=O)[O-])c3)n2)cc1	-13%	-3%	-5%	-3%	2%
COc1ccc(-c2cc(C(=O)N3CCCC3)c3ccccc3n2)cc1OC	x	-7%	0%	4%	u
CN1/C(=C\C=C2/SC(=S)NC2=O)C(C)(C)c2ccccc21	x	0%	-32%	-13%	u
COc1c(O)cc2c(c1O)C1OC(CO)C(O)C(O)C1OC2=O (stereo not given)	x	7%	-2%	-2%	0%
CC(C)COc1ccc(/C=C2/Sc3ccccc3C2=O)cc1	u	u	22%	u	1.3µM*
CCc1ccc(-c2cc(C(=O)Nc3c(C)n(C)n(-c4ccccc4)c3=O)c3ccccc3n2)s1	-10%	-8%	5%	1%	12µM*
COc1ccc(/C=C/C2=NNC(=O)CC2)cc1	16µM*	u	2.8µM*	27%	u
O=C(O)c1ccc(N/N=C/c2ccc3c(c2)OCO3)cc1	x	u	-59%	-38%	0.095µM*
SMILES	SMN2 splice enh	ELG1 genotox	Rab9 promoter act	NPC1 prom act	FLuc modulator
O=C(NNC(=O)c1ccc(NC(=O)C2CC2)cc1)c1ccc(F)cc1	x	11%	-1%	1%	2%
COc1ccc(OC)c(C2CC(=O)Oc3c2c(=O)n(C)c2ccccc32)c1 (stereo not given)	5%	x	x	x	u
O=C1C2[C@@H](c3ccccc3)N[C@@H](c3ccccc3)C1[C@H](c1ccccc1)N[C@H]2c1ccccc1	0%[9.22 µM]	x	x	x	x
COc1ccc2cc(-c3nc(-c4ccc(N(C)C)cc4)no3)c(=O)oc2c1	x	x	x	x	4%
COc1ccc(-c2cn(Cc3ccc(C(=O)c4ccccc4)cc3)nn2)cc1	x	18µM*	u	u	11µM*
COc1ccc(S(=O)(=O)N/N=C(/C)c2cccc(NC(=O)c3ccccc3Cl)c2)cc1	-3%	-3%	0%	-3%	27µM*
